APOBEC3G inh: APOBEC3G (human) deaminase inhibition. Q9HC16. recombinant A3G, ssDNA deamination FAM/TAMRA fluorescence. inhibition, % at 20 µM. 330,000 tested, 0.28% active. AID 493012;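 active = inhibition of at least 40% at 20 µM, with no more than 30% in the related APOBEC3A deaminase screen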
ADAM10 inh: ADAM10 inhibition, QFRET primary screen | recombinant ADAM10, EDANS/DABCYL FRET peptide cleavage, 3 h | inhibition, % at 7 µM | 370,000 tested, 0.62% active | AID 720582;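 active = inhibition above a per-campaign cutoff equal to the mean of compounds falling between control-based bounds plus 3 SD, cut at about 20% in these data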
ADAM17 inh: inhibits human ADAM17. P78536. recombinant ADAM17, EDANS/DABCYL FRET peptide cleavage. inhibition, % at 6.95 µM. 370,000 tested, 0.83% active. AID 720648;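 active = inhibition above the mean of compounds lying between control limits plus 3 SD, set per campaign, cut at about 8.5% in these data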
NRP1-CendR mod: NRP-1/CendR interaction modulation | 360,000 tested, 0.85% active | AID 602438 | inhibition, % at 25 µM | FAM-RPARPAR peptide binding to NRP-1, fluorescence polarization | O14786;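 active = inhibition or corrected inhibition above about 18%, plus a signal ratio from 0.5 to 1.5, limit read from the data, passing the limit was not always enough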
Target sequence (O14786 whole entry, looked up): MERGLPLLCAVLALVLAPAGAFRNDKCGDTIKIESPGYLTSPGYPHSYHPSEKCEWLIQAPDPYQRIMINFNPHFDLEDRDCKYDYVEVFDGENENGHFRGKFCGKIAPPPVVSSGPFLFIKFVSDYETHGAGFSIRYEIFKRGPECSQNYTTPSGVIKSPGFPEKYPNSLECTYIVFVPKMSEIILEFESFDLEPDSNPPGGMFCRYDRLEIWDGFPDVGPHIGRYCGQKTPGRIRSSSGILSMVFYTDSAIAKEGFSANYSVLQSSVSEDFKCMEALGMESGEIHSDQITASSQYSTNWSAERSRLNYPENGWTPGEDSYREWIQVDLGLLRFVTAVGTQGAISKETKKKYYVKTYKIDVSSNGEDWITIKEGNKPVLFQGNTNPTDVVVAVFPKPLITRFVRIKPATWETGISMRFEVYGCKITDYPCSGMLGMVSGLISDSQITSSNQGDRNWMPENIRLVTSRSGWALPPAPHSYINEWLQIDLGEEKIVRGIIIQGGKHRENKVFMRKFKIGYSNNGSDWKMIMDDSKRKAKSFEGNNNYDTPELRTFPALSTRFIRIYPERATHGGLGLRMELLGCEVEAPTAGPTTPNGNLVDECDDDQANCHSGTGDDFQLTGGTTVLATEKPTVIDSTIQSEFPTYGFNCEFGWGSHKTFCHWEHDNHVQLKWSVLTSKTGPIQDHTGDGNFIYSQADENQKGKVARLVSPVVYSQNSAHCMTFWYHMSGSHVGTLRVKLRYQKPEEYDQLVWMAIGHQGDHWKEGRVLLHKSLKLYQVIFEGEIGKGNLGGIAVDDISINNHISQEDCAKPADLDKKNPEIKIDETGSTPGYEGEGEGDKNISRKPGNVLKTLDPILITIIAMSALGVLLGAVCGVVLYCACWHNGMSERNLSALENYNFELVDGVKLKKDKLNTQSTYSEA
A3A deaminase: blocks human APOBEC3A ssDNA deamination; recombinant A3A, FAM/TAMRA ssDNA deamination fluorescence; inhibition, % at 20 µM; 330,000 tested, 0.41% active; AID 493011;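 active = at least 40% inhibition at 20 µM here, with at most 30% in a related deaminase screen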
APOBEC3G confirm: APOBEC3G (human) deaminase inhibition, confirmed; shares compounds with APOBEC3G inh; recombinant A3G ssDNA deaminase, UDG/FAM-TAMRA fluorescence; inhibition, % at 20 µM; 890 tested, 72% active; AID 493152;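 active = inhibition reaching a set limit in any replicate at 20 µM, the limit being 80% of the first screen's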
UDG ctr A3G: E. coli UDG inhibition in APOBEC3G counter-screen | shares compounds with APOBEC3G inh | UDG counterscreen, FAM/TAMRA oligo fluorescence | inhibition, % at 20 µM | 710 tested, under 10 active | AID 504715;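 active = compounds giving 40% or more inhibition at 20 µM in any one of the three replicates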;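 note: inhibitors lower the FAM signal released by uracil excision and alkaline cleavage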
A number is an active result. An excerpt weighted towards active compounds, which were near 2.4% of everything screened.

`Nn1c(C2COc3ccccc3O2)n[nH]c1=S` (centres undefined) gave APOBEC3G inh 60.2, ADAM10 inh inactive, ADAM17 inh inactive, NRP1-CendR mod inactive, A3A deaminase inactive, APOBEC3G confirm 82.7 and UDG ctr A3G inactive.
Cc1cc(NC(=O)Nc2ccccc2)n(C(C)(C)C)n1 was read as APOBEC3G inh 60.5, ADAM10 inh inactive, ADAM17 inh inactive, NRP1-CendR mod inactive, A3A deaminase inactive and APOBEC3G confirm inactive.
`Oc1ccc(-c2cn3c(n2)SCC3)cc1O` gave APOBEC3G inh 59, ADAM10 inh inactive, ADAM17 inh inactive, NRP1-CendR mod inactive, A3A deaminase inactive, APOBEC3G confirm 76 and UDG ctr A3G inactive.
`Cc1ccc(CN2CC=CS2(=O)=O)cc1` gave ADAM10 inh inactive and ADAM17 inh inactive.
Screening COc1ccc(C2/C=C\CN(C(=O)C3CC3)[C@H](Cc3ccccc3)C(=O)N2Cc2ccc(F)cc2)cc1 (some centres undefined) returned APOBEC3G inh inactive, NRP1-CendR mod inactive and A3A deaminase inactive.
CCn1c2ccccc2c2cc(NC(=O)CSc3nnc(-c4ccc(OC)c(OC)c4)n3N)ccc21 was read as APOBEC3G inh inactive, ADAM10 inh inactive, ADAM17 inh inactive, NRP1-CendR mod inactive and A3A deaminase inactive.
Screening CCOC(=O)N1CCc2c(sc(N)c2C#N)C1 returned APOBEC3G inh 49.5, ADAM10 inh inactive, ADAM17 inh inactive, A3A deaminase inactive and APOBEC3G confirm 36.5.
For CCc1ccc(-n2c(=O)c3ccccc3n3c(=S)[nH]nc23)cc1 the results were APOBEC3G inh 61, ADAM10 inh inactive, ADAM17 inh inactive, NRP1-CendR mod inactive, A3A deaminase inactive, APOBEC3G confirm 76 and UDG ctr A3G inactive.
`COC(=O)C1=C(C)N(C)C(=NCc2ccc(C(F)(F)F)cc2)NC1c1cccc(Cl)c1` (centres undefined) gave ADAM10 inh inactive and ADAM17 inh inactive.
`O=C(Oc1c(Br)cc(C(=S)N2CCOCC2)cc1Br)c1ccc(Cl)cc1` gave APOBEC3G inh 62, ADAM10 inh inactive, ADAM17 inh inactive, NRP1-CendR mod inactive, A3A deaminase inactive, APOBEC3G confirm 20 and UDG ctr A3G inactive.
For CCOC(=O)C1CCCN(CCC(=O)Nc2cc(C)ccc2C)C1 (centres undefined) the results were APOBEC3G inh inactive, ADAM10 inh inactive, ADAM17 inh inactive, NRP1-CendR mod inactive and A3A deaminase inactive.
Screening O=C(c1ccc(Cl)c(S(=O)(=O)N2CCCCC2)c1)N1CCN(c2ccccc2)CC1 returned APOBEC3G inh inactive, ADAM10 inh inactive, ADAM17 inh inactive, NRP1-CendR mod inactive and A3A deaminase inactive.
For COc1ccc(NC(=O)Cn2nnc(C(=O)NCCc3ccccc3)c2N)cc1 the results were APOBEC3G inh inactive, ADAM10 inh inactive, ADAM17 inh inactive, NRP1-CendR mod inactive and A3A deaminase inactive.
`CCc1cc(/C(Cc2ccccn2)=N\Nc2ccccc2)c(O)cc1O` gave APOBEC3G inh 41.7, ADAM10 inh inactive, ADAM17 inh inactive, NRP1-CendR mod inactive, A3A deaminase inactive, APOBEC3G confirm inactive and UDG ctr A3G inactive.
O=C(Cn1sc2ccccc2c1=O)NC12CC3CC(CC(C3)C1)C2 was read as APOBEC3G inh 78, NRP1-CendR mod inactive, A3A deaminase inactive, APOBEC3G confirm 78 and UDG ctr A3G inactive.
`O=S(=O)(Nc1cc(Sc2ncn[nH]2)c(O)c2ccccc12)c1ccccc1` gave APOBEC3G inh 61, ADAM10 inh inactive, ADAM17 inh inactive, NRP1-CendR mod inactive, A3A deaminase inactive, APOBEC3G confirm 89 and UDG ctr A3G inactive.
CCCc1ccc(C2=Nn3c(nnc3C(C)C)SC2)cc1 was read as APOBEC3G inh 50, NRP1-CendR mod inactive, A3A deaminase inactive, APOBEC3G confirm inactive and UDG ctr A3G inactive.
